In PubChem BioAssay (NCI) one finds growth inhibition data, which are given here for 21 compounds.

About 79,000 compounds went through this panel and 15% of them were active in at least one assay; those are over-represented in the sample as a whole. A number with no mark means an inactive call. Activity calls are given as the source filed them. No stated cut-off is given here; in the data, active means growth inhibition above about 70%; inactive means the rest. Where a SMILES comes first, the peptide text is derived from it. The star is where a group is joined. Myristoyl = CCCCCCCCCCCCCC(=O)*

The nature of test [1]: NCI Yeast Anticancer Drug Screen. Data for the rad50 strain (AID 155).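 Further: 0% = growth of vehicle-only cultures of the same strain.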 Particulars: S. cerevisiae rad50 strain growth inhibition; at 50.0 µM; active compounds read high. The method in brief: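 Growth of the mutant yeast was measured after compound exposure and referenced to vehicle-treated cultures.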
A short description of test [2]: NCI Yeast Anticancer Drug Screen. Data for the mec2-1 strain (AID 157). Particulars: S. cerevisiae mec2-1 strain, at 50.0 µM, active compounds read high. The method, boiled down: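 Vehicle-treated cultures served as reference for growth inhibition of compound-exposed mec2-1 yeast.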
The nature of test [3]: NCI Yeast Anticancer Drug Screen. Data for the sgs1 mgt1 strain (AID 161).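 Further: 0% = growth of cultures given vehicle only.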 The following applies: S. cerevisiae sgs1 mgt1 strain, at 50.0 µM, active compounds read high. The method in brief:
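Test agents were incubated with a DNA-repair-mutant yeast strain. Growth was then read and compared against vehicle-treated controls.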

A short description of test [4]: NCI Yeast Anticancer Drug Screen. Data for the cln2 rad14 strain (AID 165).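 Further: 0% = growth equal to vehicle treated cultures.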 The following applies: S. cerevisiae cln2 rad14 strain, at 50.0 µM, active compounds read high. The method, boiled down: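 Each compound was tested on cln2 rad14 yeast. Inhibition of growth was calculated against vehicle-exposed controls.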
Test [5] is described as follows: NCI Yeast Anticancer Drug Screen. Data for the bub3 strain (AID 167). Particulars: S. cerevisiae bub3 mutant strain, at 50.0 µM, active compounds read high. The method, boiled down: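 Whole-cell yeast assay. The mutant strain was incubated with compounds, and growth inhibition was determined by comparison with vehicle-treated cells.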
Test [6] in a line: NCI Yeast Anticancer Drug Screen. Data for the mlh1 rad18 strain (AID 175). Particulars: S. cerevisiae mlh1 rad18 strain growth inhibition; at 50.0 µM; active compounds read high. The method, boiled down:
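Vehicle-treated cultures served as the reference for growth inhibition in a yeast strain carrying DNA damage repair alterations exposed to each compound.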

For the compound `Cc1c(-c2ccccc2)nnn1-c1ccc(F)cc1F`, the growth inhibition in test [1] was 1.7%; in test [2], -28.8%; in test [3], 13.4%; in test [4] it was -10.6%; in test [5], 20.8%; in test [6], -9.35%.
`CCOc1ccc(Nc2nc(C(Cl)(Cl)Cl)cc(C(Cl)(Cl)Cl)n2)cc1CN(CC)CC`: the growth inhibition in test [1] was 98.2% (active); in test [2] it was 99.1% (active); in test [3], 99% (active); in test [4], 98.1% (active); in test [5], 98% (active); in test [6], 98.8% (active).
Take `CC(C)(C)[C@@H]1NC(=O)CN1C(=O)OCc1ccccc1`: the growth inhibition is -22.1% in test [1]; -35.2% in test [2]; -51.9% in test [3]; -17.1% in test [4]; 26.9% in test [5]; -11.1% in test [6].
As for `NCc1ccccc1[N+](=O)[O-]`, the growth inhibition was 11.4% in test [1]; 6.2% in test [2]; 3.5% in test [3]; -1.6% in test [4]; 3.5% in test [5]; 12% in test [6].
Turning to `N#Cc1[nH]nc2nc[nH]c(=O)c12`, the growth inhibition in test [1] was -16.3%; in test [2] it was -14.8%; in test [3], -10.8%; in test [4], -9.95%; in test [5], 3.9%; in test [6], 4.85%.
As for `O=C(COc1c(Cl)c(Cl)c(Cl)c(Cl)c1Cl)Nc1cccc(Cl)c1`, the growth inhibition in test [1] is 18.9%; in test [2], 2%; in test [3] it was 5.25%; in test [4], 15.2%; in test [5], 21.3%; in test [6], 22.8%.
In the case of `C=C(C/C(=C/S(C)=O)c1ccccc1)c1ccccc1` (stereo unspecified), the growth inhibition in test [1] is 43.9%; in test [2] it was 12.3%; in test [3], 18.7%; in test [4] it was 29.6%; in test [5] it was 20.9%; in test [6] it was 34.4%.
Take `COC(=O)CCc1ccc(C2CO2)cc1` (stereo unspecified): the growth inhibition was -1.4% in test [1]; 6.15% in test [2]; -9.5% in test [3]; -0.2% in test [4]; -11.2% in test [5]; 10.3% in test [6].
Take `Nc1nc(C2CCCCC2)cs1`: the growth inhibition in test [1] was 54.2%; in test [2] it was 29.8%; in test [3], 31.1%; in test [4], 16.1%; in test [5], 14.9%; in test [6], 20.4%.
In the case of `O=C1c2ccccc2C(=O)N1Br`, the growth inhibition is 0.15% in test [1]; -19.5% in test [2]; 6.5% in test [3]; 10.8% in test [4]; 3.6% in test [5]; 18.9% in test [6].
Regarding `COC(=O)c1nc2nnc(N)n2c(-c2ccc(Cl)cc2)c1C`, the growth inhibition in test [1] is -6.3%; in test [2] it was 11.1%; in test [3], 7.25%; in test [4] it was -15.9%; in test [5] it was -4.35%; in test [6], 0.75%.
Take `COC(=O)CC1C(OC)OC23CCC1C2(C)CCC1C3CCC2CC(OC(C)=O)CCC21C` (stereo unspecified): the growth inhibition in test [1] is 28.1%; in test [2] it was 3%; in test [3], 13.8%; in test [4], -30.2%; in test [5] it was -1.7%; in test [6], 8.5%.
With `COc1cc2c(c(OC)c1OC)CCC1(C)C(=O)NN=C21` (stereo unspecified), the growth inhibition in test [1] was -18.1%; in test [2] it was 11.1%; in test [3] it was 23.5%; in test [4], -1.55%; in test [5], 13.7%; in test [6] it was 3.9%.
`O=C1CCCC/C1=C1/SC(=Nc2ccccc2)C(=Nc2ccccc2)N1c1ccccc1`: the growth inhibition in test [1] was 21.2%; in test [2] it was 16.1%; in test [3] it was 16.2%; in test [4] it was 31%; in test [5], 19.1%; in test [6], 8.6%.
`NS(=O)(=O)c1ccc(N=Cc2ccccc2)cc1`: the growth inhibition in test [1] is 0.4%; in test [2], -1.35%; in test [3], 12.6%; in test [4], 5.45%; in test [5], 15.2%; in test [6], 10.1%.
Regarding `Fc1cccc(-c2nnc(-c3ccccc3)o2)c1`, the growth inhibition in test [1] is 34.1%; in test [2], 23.1%; in test [3] it was 28.9%; in test [4], 19.4%; in test [5], 37.8%; in test [6], -1.65%.
On to `O=C(CC(=O)n1nc(-c2ccccc2)c(N=Nc2ccc([N+](=O)[O-])cc2)c1-c1ccccc1)Nc1ccc(Cl)cc1`, for which the growth inhibition in test [1] is 35.6%; in test [2], 3.1%; in test [3], 52%; in test [4] it was 17.4%; in test [5] it was 53%; in test [6] it was 23.9%.
As to `CC1(C)CC2=C(Sc3ccccc3N2)C(=O)C1C(=O)C(=O)Nc1cccc([N+](=O)[O-])c1` (stereo unspecified), the growth inhibition in test [1] was -22.1%; in test [2] it was -22.8%; in test [3], -11.7%; in test [4], -35.9%; in test [5], 2%; in test [6] it was 1.1%.
With `CCCCCCCCCCCCCC(=O)NCC(=O)NC(CO)C(=O)NC(CO)C(=O)NC(CCCCN)C(=O)NC(CO)C(=O)NC(CCCCN)C(=O)N1CCCC1C(=O)NC(CCCCN)C(=O)NC(CC(=O)O)C(N)=O` (stereo unspecified) (Myristoyl-GSSKSKPKD-NH2; configuration not given here), the growth inhibition is 7.25% in test [1]; -2.55% in test [2]; -3.9% in test [3]; 6.1% in test [4]; 10.3% in test [5]; 14% in test [6].
In the case of `Cc1ccc(N2C(=O)CSC2=S)cc1C`, the growth inhibition in test [1] is -1.7%; in test [2] it was -15.7%; in test [3], -30%; in test [4], -38%; in test [5], -29%; in test [6], -9.5%.
For `CC(C)(N)COCOCC(C)(C)N`, the growth inhibition was 6.8% in test [1]; -5.35% in test [2]; -1.15% in test [3]; 2.4% in test [4]; 5.8% in test [5]; 0% in test [6].
